Each structure is given as a SMILES string. Counter-ions that a name gives are not always drawn.

The test system of the experiment is thyroid hormone receptor (endogenous TRα and TRβ). On the set-up: species or system GH3-TRE-Luc (rat pituitary); GH3-TRE-Luc luciferase reporter, antagonist mode against 1 nM T3, loss of signal, qHTS. Conditions: read-out: Average AC50 (uM) GH3-TRE-Antag, antagonist mode, 1 nM T3, no GH3 cytotoxicity hit.
As usually defined, the AC50 is the concentration at which the activity in the assay is half-maximal. For `NCCN1CCNCC1` [1-(2-Aminoethyl)piperazine], the AC50 was > 90 µM.
The same measure for `CC(C)c1ccc2oc3nc(N)c(C(=O)O)cc3c(=O)c2c1` [Amlenanox]: 32.7 µM; for `COc1ccc2[nH]c([S+]([O-])Cc3ncc(C)c(OC)c3C)nc2c1` (centres unmarked) [Omeprazole]: > 50 µM.
The same measure for `CC(=O)C(Cl)C(=O)N(C)C` (centres unmarked) [2-Chloro-N,N-dimethyl-3-oxobutanamide]: 90.4 µM.
The same measure for `NC(=O)N(O)[C@@H]1C=C[C@H](Oc2cccc(Oc3ccc(F)cc3)c2)C1` [CJ-013790]: 81.3 µM; for `O=C(c1ccccc1)C1CCCCC1` [Cyclohexylphenylketone]: 69.7 µM; for `O=C(O)c1cc(Oc2ccc(C(F)(F)F)cc2Cl)ccc1[N+](=O)[O-]` [Acifluorfen]: 71.8 µM.
As for `OCCN(CCO)c1nc(N2CCCCC2)c2nc(N(CCO)CCO)nc(N3CCCCC3)c2n1` [Dipyridamole], the AC50 was 24.3 µM.
Turning to `CC[C@H](C)COC(=O)/C=C/c1ccc(N=Cc2ccc(OC)cc2)cc1` [(+)-2-Methylbutyl-4-methoxybenzyladine-4'-aminocyannate], the AC50 worked out at 62 µM.
The same measure for `C/C=C(/CC[C@@H](C)[C@H]1CC[C@H]2C3=CC[C@H]4[C@H](C)[C@@H](O)CC[C@]4(C)[C@H]3CC[C@]12C)C(C)C` [Sitosterol alpha1]: 40.6 µM; for `CC(C)[C@H](C(=O)O[C@H](C#N)c1cccc(Oc2ccccc2)c1)c1ccc(Cl)cc1` [Esfenvalerate]: 48 µM; for `COC(=O)N(C(=O)N1CO[C@@]2(C(=O)OC)Cc3cc(Cl)ccc3C2=N1)c1ccc(OC(F)(F)F)cc1` [Indoxacarb]: 9.12 µM.
The same measure for `CC(Cc1ccccc1)(NC(=O)CN)c1ccccc1` (centres unmarked) [Remacemide hydrochloride]: 21.8 µM; for `Clc1ccc(CCC(Cn2ccnc2)Sc2c(Cl)cccc2Cl)cc1` (centres unmarked) [Butoconazole nitrate]: 17.9 µM.
The same measure for `O=Cc1ccc(Cl)c([N+](=O)[O-])c1` [4-Chloro-3-nitrobenzaldehyde]: 68.3 µM; for `Cc1nc(-c2ccc(OCC(C)C)c(C#N)c2)sc1C(=O)O` [Febuxostat]: 17.9 µM; for `c1ccc(P(c2ccccc2)c2ccccc2)cc1` [Triphenylphosphine]: > 90 µM.
As to `CC(=O)Oc1ccc(C2(c3ccc(OC(C)=O)cc3)Oc3ccccc3NC2=O)cc1` [Bisoxatin acetate], the AC50 was 3.76 µM.
The same measure for `c1cnc2cc3c(cc2n1)[C@@H]1CNC[C@H]3C1` [Varenicline dihydrochloride]: 63.5 µM; for `CCOCN(C(=O)CCl)c1c(C)cccc1CC` [Acetochlor]: 75.3 µM.
In the case of `CNCc1ccc(NC(=O)c2c[nH]c3c2C(=O)CCC3)cc1` [CP-409092], the AC50 worked out at 84.3 µM.
The value for `CCN(CC)CCOc1ccc2c(c1)C(=O)c1cc(OCCN(CC)CC)ccc1-2` [Tilorone] was 17.6 µM; that for `Cc1c(OCC(F)(F)F)ccnc1C[S+]([O-])c1nc2ccccc2[nH]1` (centres unmarked) [Lansoprazole] was > 50 µM.
The value for `CCN(CC)CCNC(=O)c1cc(Br)c(N)cc1OC` [Bromopride] was 38.6 µM.
The same measure for `O=C(O)c1nn(Cc2ccc(Cl)cc2Cl)c2ccccc12` [Lonidamine]: > 50 µM; for `CC(C)(C)c1cccc(C(C)(C)C)c1O` [2,6-Di-tert-butylphenol]: 25.4 µM.
For the compound `CCCCCCCCCCCCCCCC(=O)OC[C@H](O)[C@H]1OC(=O)C(O)=C1O` [Ascorbyl palmitate], the AC50 was > 50 µM.
Take `O=C(CS)OCCOC(=O)CS` [Ethane-1,2-diyl bis(sulfanylacetate)]: the AC50 was determined as 51.5 µM.
The value for `N#Cc1cc(Br)c(O)c(Br)c1` [Bromoxynil] was 69.3 µM.
The value for `CCC(COC(=O)c1cc(OC)c(OC)c(OC)c1)(c1ccccc1)N(C)C` (centres unmarked) [Trimebutine maleate] was 16.3 µM; that for `Cc1ccccc1C(=O)Nc1cccc(OC(C)C)c1` [Mepronil] was 48.2 µM.
The value for `CCCCOCCOC(=O)COc1cc(Cl)c(Cl)cc1Cl` [2,4,5-T-butotyl] was 80.4 µM; that for `CCc1c2c(nc3ccc(OC(=O)N4CCC(N5CCCCC5)CC4)cc13)-c1cc3c(c(=O)n1C2)COC(=O)[C@]3(O)CC` [Irinotecan hydrochloride] was 19.1 µM.
For the compound `C=CCOC(Cn1ccnc1)c1ccc(Cl)cc1Cl` (centres unmarked) [Imazalil sulfate], the AC50 is 28.4 µM.
`NCCNCCN` [Diethylenetriamine]: the AC50 was 18 µM.
The same measure for `CCOC(=O)Cn1cccc1-c1nc(-c2ccc(OC)cc2)c(-c2ccc(OC)cc2)s1` [Pamicogrel]: 14.5 µM.
Turning to `O=P(c1ccccc1)(c1ccccc1)c1ccccc1` [Triphenylphosphine oxide], the AC50 came to 58.7 µM.
In the case of `Cc1nc2ccc(CN(C)c3ccc(C(=O)N[C@@H](CCC(=O)O)C(=O)O)s3)cc2c(=O)[nH]1` [Raltitrexed], the AC50 came to 0.18 µM.

The record behind these values is article PMC6792352, “Limited Chemical Structural Diversity Found to Modulate Thyroid Hormone Receptor in the Tox21 Chemical Library” (Environmental Health Perspectives, 2019).
